Holding throughout (assay): DAPPL (digital affinity profiling via proximity ligation, sequencing); 10 mM Tris-HCl pH 7.5, 50 mM NaCl, 1 mM DTT, 4% glycerol, room temperature, 30 min; GST-TFs on glutathione beads, 16-mer random dsDNA library, 0.1% formaldehyde crosslink after washing; high values mean tight binding
What all share (conditions): protein: recombinant; tags: N-terminal GST; dsDNA, one strand shown

One experiment deals with T1, ERF (Homo sapiens, UniProt P50548 1-548).
T1 sequence: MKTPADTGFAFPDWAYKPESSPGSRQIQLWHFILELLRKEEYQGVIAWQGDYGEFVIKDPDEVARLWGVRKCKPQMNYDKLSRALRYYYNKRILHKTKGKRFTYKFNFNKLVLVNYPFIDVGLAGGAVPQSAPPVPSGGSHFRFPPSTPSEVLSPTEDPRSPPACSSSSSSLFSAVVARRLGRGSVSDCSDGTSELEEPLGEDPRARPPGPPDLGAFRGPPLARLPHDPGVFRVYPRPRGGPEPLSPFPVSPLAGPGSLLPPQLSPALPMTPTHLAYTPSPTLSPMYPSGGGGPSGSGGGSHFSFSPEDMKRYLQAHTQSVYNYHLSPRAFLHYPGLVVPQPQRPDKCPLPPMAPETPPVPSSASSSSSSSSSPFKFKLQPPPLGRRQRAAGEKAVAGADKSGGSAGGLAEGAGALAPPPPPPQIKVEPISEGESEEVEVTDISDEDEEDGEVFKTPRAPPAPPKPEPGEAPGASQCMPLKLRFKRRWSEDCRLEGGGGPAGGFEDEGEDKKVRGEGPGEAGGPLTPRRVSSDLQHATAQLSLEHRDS
The procedure, abridged: (§1)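 Pools of DNA-barcoded human transcription factors, expressed in yeast as GST fusions on glutathione beads and combined with a tag-only sample, were incubated with 200 nmole of a 16-mer random double-stranded DNA library. Incubation took 30 min at room temperature in Tris/NaCl/DTT/glycerol buffer and was followed by washing, 0.1% formaldehyde crosslinking, proximity ligation (BsaI/T4 ligase, 1 h, 37 °C), PCR amplification and sequencing on an Illumina NextSeq500. Binding signal is the ratio of a hexamer's read frequency for a factor to its frequency for the tag-only sample.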

In the next experiment the target is T2, ETS2 (Homo sapiens, UniProt P15036 1-469).
T2 sequence: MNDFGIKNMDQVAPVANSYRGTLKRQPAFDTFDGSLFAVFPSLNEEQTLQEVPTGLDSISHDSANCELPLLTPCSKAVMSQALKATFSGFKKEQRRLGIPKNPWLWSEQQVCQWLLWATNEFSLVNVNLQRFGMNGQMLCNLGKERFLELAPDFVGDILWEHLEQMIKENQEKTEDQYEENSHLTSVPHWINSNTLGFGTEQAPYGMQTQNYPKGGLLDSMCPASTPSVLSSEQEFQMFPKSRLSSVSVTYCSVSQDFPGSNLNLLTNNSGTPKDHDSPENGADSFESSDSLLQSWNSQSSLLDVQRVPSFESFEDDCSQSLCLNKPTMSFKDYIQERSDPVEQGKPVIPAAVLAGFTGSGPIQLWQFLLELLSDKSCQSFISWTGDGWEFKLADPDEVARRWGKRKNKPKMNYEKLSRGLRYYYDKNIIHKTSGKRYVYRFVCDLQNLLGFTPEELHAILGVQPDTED
The procedure, abridged:
as §1

The next experiment has as its target T3, SPDEF (Homo sapiens, UniProt O95238 1-335).
T3 sequence: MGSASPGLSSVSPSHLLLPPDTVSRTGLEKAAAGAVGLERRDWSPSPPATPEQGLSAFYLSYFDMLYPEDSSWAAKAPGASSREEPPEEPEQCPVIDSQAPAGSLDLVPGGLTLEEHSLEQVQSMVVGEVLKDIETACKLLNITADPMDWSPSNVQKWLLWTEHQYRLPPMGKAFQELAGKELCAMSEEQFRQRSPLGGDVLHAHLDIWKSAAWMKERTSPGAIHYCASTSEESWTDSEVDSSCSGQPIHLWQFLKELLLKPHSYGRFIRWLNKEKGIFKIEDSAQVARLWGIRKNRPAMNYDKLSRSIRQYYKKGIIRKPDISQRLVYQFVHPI
The method, boiled down:
as §1

The target of a further experiment is T4, ETV7 (Homo sapiens, UniProt Q9Y603 1-341).
T4 sequence: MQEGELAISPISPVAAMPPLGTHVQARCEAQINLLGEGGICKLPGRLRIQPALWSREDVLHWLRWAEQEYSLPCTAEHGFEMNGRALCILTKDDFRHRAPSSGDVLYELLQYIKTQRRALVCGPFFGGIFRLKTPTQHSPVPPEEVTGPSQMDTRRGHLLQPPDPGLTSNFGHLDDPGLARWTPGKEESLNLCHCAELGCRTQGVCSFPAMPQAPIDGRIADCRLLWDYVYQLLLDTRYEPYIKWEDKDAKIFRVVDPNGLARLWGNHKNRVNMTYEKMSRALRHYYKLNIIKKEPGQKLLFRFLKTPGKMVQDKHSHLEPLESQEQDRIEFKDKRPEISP
The procedure, abridged:
as §1

A further experiment has as its target T5, ETV3 (Homo sapiens, UniProt P41162-2 1-143).
T5 sequence: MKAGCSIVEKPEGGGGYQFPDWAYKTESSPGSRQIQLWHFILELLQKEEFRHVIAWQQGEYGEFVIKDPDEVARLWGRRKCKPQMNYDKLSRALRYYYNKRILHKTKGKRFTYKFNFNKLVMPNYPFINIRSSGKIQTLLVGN
The procedure, abridged:
as §1

Another experiment addresses ETV6 (Homo sapiens, UniProt P41212 1-452). The method, boiled down: as §1
In another experiment the target is T6, ELF5 (Homo sapiens, UniProt Q9UKW6-2 1-255).
T6 sequence: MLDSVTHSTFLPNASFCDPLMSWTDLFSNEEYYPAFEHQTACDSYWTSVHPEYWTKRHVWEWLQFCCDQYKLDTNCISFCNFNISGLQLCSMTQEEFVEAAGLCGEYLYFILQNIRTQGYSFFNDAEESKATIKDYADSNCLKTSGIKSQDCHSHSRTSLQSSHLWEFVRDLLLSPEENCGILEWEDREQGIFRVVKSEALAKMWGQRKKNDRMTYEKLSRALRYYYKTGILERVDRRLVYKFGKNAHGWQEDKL
The procedure, abridged:
as §1

ETV6, sequence (P41212 whole entry): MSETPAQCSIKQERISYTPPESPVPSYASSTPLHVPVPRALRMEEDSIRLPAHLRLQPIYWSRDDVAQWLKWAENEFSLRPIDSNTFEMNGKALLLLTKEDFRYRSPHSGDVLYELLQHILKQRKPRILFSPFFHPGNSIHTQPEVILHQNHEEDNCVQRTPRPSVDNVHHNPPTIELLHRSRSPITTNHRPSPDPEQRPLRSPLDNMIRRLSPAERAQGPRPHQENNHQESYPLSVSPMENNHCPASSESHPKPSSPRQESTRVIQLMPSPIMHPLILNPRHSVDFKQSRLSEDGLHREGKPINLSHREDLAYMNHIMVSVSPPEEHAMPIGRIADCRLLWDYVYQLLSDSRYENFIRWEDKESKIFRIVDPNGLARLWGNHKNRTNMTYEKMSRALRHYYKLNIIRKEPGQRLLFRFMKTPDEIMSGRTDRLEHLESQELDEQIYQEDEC

As to ACTTAG, the binding signal is 1.17 fold enrichment (6-mer frequency, TF over GST control) with ERF; 1.14 fold enrichment (6-mer frequency, TF over GST control) in the experiment with ETS2; 1.01 fold enrichment (6-mer frequency, TF over GST control) in the experiment with SPDEF; 1.03 fold enrichment (6-mer frequency, TF over GST control) with ETV7; 1.09 fold enrichment (6-mer frequency, TF over GST control) in the experiment with ETV3; 1.14 fold enrichment (6-mer frequency, TF over GST control) in the experiment with ETV6.

For CGCCAA, the binding signal is 1.07 fold enrichment (6-mer frequency, TF over GST control) with ERF; 1.04 fold enrichment (6-mer frequency, TF over GST control) with ETS2; 1.01 fold enrichment (6-mer frequency, TF over GST control) with ETV7; 1.04 fold enrichment (6-mer frequency, TF over GST control) with ETV3; 1.03 fold enrichment (6-mer frequency, TF over GST control) in the experiment with ETV6.

On to AGGTTT, for which the binding signal in the experiment with ERF is 1.13 fold enrichment (6-mer frequency, TF over GST control); with ETS2 it was 1.01 fold enrichment (6-mer frequency, TF over GST control); with SPDEF, 1.02 fold enrichment (6-mer frequency, TF over GST control); in the experiment with ETV7 it was 1.08 fold enrichment (6-mer frequency, TF over GST control); with ELF5, 1.04 fold enrichment (6-mer frequency, TF over GST control); with ETV3, 1.11 fold enrichment (6-mer frequency, TF over GST control). In the experiment with ETV6, the binding signal was 1.03 fold enrichment (6-mer frequency, TF over GST control).

With CGACGT, the binding signal was 1.17 fold enrichment (6-mer frequency, TF over GST control) in the experiment with ERF; 1.05 fold enrichment (6-mer frequency, TF over GST control) in the experiment with ETS2; 1.02 fold enrichment (6-mer frequency, TF over GST control) with SPDEF; 1.2 fold enrichment (6-mer frequency, TF over GST control) with ETV7; 1.11 fold enrichment (6-mer frequency, TF over GST control) in the experiment with ELF5; 1.09 fold enrichment (6-mer frequency, TF over GST control) in the experiment with ETV3. Moreover, the binding signal with ETV6 is 1.08 fold enrichment (6-mer frequency, TF over GST control).

As for CAGATG, the binding signal was 1.11 fold enrichment (6-mer frequency, TF over GST control) with ERF; 1.05 fold enrichment (6-mer frequency, TF over GST control) with ETS2; 1.13 fold enrichment (6-mer frequency, TF over GST control) in the experiment with ETV7; 1.02 fold enrichment (6-mer frequency, TF over GST control) with ETV3; 1.03 fold enrichment (6-mer frequency, TF over GST control) in the experiment with ETV6.

Regarding AGTTAA, the binding signal was 1.1 fold enrichment (6-mer frequency, TF over GST control) with ERF; 1.06 fold enrichment (6-mer frequency, TF over GST control) in the experiment with ETS2; 1.01 fold enrichment (6-mer frequency, TF over GST control) in the experiment with SPDEF; 1.01 fold enrichment (6-mer frequency, TF over GST control) in the experiment with ETV7; 1.03 fold enrichment (6-mer frequency, TF over GST control) with ELF5; 1.13 fold enrichment (6-mer frequency, TF over GST control) with ETV3. The binding signal with ETV6 was 1.11 fold enrichment (6-mer frequency, TF over GST control).

On to TTTGAG, for which the binding signal with ERF is 1.13 fold enrichment (6-mer frequency, TF over GST control); with ETS2 it was 1.08 fold enrichment (6-mer frequency, TF over GST control); in the experiment with SPDEF, 1.04 fold enrichment (6-mer frequency, TF over GST control); in the experiment with ETV7, 1.1 fold enrichment (6-mer frequency, TF over GST control); with ELF5, 1.03 fold enrichment (6-mer frequency, TF over GST control); with ETV3, 1.22 fold enrichment (6-mer frequency, TF over GST control). In addition, the binding signal in the experiment with ETV6 is 1.02 fold enrichment (6-mer frequency, TF over GST control).

The values above are taken from publication PMC7862700, “An all-to-all approach to the identification of sequence-specific readers for epigenetic DNA modifications on cytosine”.
